Laboratory results reported in a collection of fitness landscapes (doi:10.1038/s41467-024-54723-y).
Whole data set: some 18,000 sequences, median “TetR repression strength (sort-seq, GFP reporter)” near 0.23, cut for the highest 2% near 0.68. Only a selection was taken, and the highest values are over-represented in it overall.

Each sequence was assayed against TetR (class B, Tn10) (UniProt P04483) (assay: TetR repression strength (sort-seq, GFP reporter) (relative to tetO2 = 1); higher = stronger repression). Conditions: E. coli.
TetR (class B, Tn10), sequence (P04483 whole entry): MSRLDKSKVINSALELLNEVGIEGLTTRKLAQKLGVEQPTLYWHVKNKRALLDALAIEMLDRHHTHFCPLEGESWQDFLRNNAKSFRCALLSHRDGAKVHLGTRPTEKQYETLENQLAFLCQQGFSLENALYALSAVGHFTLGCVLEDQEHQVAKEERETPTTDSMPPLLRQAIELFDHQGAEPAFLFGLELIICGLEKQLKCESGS
Procedure, shortened: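 Repression strength was calculated by subtracting the read-weighted mean bin from the top bin index plus one and dividing by the unaltered operator's value. The plasmid library was low-copy in E. coli SIG10-MAX, with eight randomized operator positions between a constitutive promoter and sfGFP and constitutive TetR. Cultures grew 5 h at 37 °C in LB containing 50 µg/mL chloramphenicol before 10^6 cells were sorted by FACS into 13 fluorescence bins, each sequenced on Illumina. Three independent transformations were averaged for members having ≥30 reads in all replicates and a CV ≤0.5.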

Sequence | TetR repression strength
TCCCGAGTAGTAGGGGAGA | 0.0701
TCCCGGATAGTATCAGAGA | 0.893
TCCCGTGTAGTTGGAGAGA | 0.191
TCCCAGGCAGTCCGTGAGA | 0.2
TCCCGTCGAGTGGGAGAGA | 0.494
TCCCCCGGAGTACGTGAGA | 0.187
TCCCTTCTAGTCTTTGAGA | 0.693
TCCCTTACAGTCCACGAGA | 0.808
TCCCTAACAGTCGGCGAGA | 0.163
TCCCAATCAGTTTAAGAGA | 0.368
TCCCTAAAAGTCTACGAGA | 0.16
TCCCTGTCAGTGATTGAGA | 0.592
TCCCTTGCAGTCAATGAGA | 0.251
TCCCCATAAGTGATAGAGA | 0.522
TCCCCTCGAGTTGGGGAGA | 0.121
TCCCGTCTAGTGTGTGAGA | 0.237
TCCCCGCGAGTTGAAGAGA | 0.335
TCCCGCCCAGTAGGGGAGA | 0.163
TCCCCATCAGTGAGCGAGA | 0.19
TCCCTTTCAGTGATGGAGA | 0.574
TCCCAGCGAGTGAGCGAGA | 0.153
TCCCTTTCAGTTAAGGAGA | 0.196
TCCCCTCCAGTTCTGGAGA | 0.342
TCCCGAGAAGTGCCTGAGA | 0.178
TCCCCATTAGTACGTGAGA | 0.214
TCCCCTTAAGTACAGGAGA | 0.72

Sequence | TetR repression strength
TCCCGCGTAGTGTACGAGA | 0.108
TCCCGCGTAGTCCGCGAGA | 0.172
TCCCGATGAGTTAATGAGA | 0.196
TCCCTTTCAGTTTTGGAGA | 0.151
TCCCTATCAGTTTTCGAGA | 0.523
TCCCTCTAAGTGTCCGAGA | 0.512
TCCCGTCGAGTAAAGGAGA | 0.22
TCCCAGGCAGTCGGCGAGA | 0.25
TCCCGTACAGTTCATGAGA | 1.18
TCCCGAGCAGTGGAGGAGA | 0.35
TCCCTGCGAGTGGAGGAGA | 1.08
TCCCCACGAGTTCAGGAGA | 0.271
TCCCCGGTAGTTTGAGAGA | 0.302
TCCCTTAAAGTGTTGGAGA | 0.334
TCCCGTTAAGTCGCGGAGA | 0.391
TCCCCTACAGTTCATGAGA | 0.189
TCCCTAACAGTGACAGAGA | 0.559
TCCCTTTCAGTGAGAGAGA | 0.566
TCCCGTGCAGTGGGAGAGA | 0.177
TCCCGTGCAGTGCTTGAGA | 0.207
TCCCGGTAAGTGAAAGAGA | 0.684
TCCCTAGAAGTTGCGGAGA | 1.2
TCCCTTGCAGTGATAGAGA | 0.657
TCCCGGGGAGTTGTGGAGA | 0.215
TCCCTGGCAGTGTGTGAGA | 0.164
TCCCCGGGAGTTATGGAGA | 0.274

Sequence | TetR repression strength
TCCCGCGGAGTTTATGAGA | 0.184
TCCCCTAGAGTCCTGGAGA | 0.952
TCCCTATCAGTTTTTGAGA | 0.472
TCCCGCATAGTACCTGAGA | 0.562
TCCCAACCAGTTTTAGAGA | 0.399
TCCCTAGCAGTGTTTGAGA | 0.369
TCCCGATCAGTTATAGAGA | 0.579
TCCCTATAAGTCATTGAGA | 0.498
TCCCGTAAAGTGTGAGAGA | 0.0929
TCCCTTGCAGTACATGAGA | 0.298
TCCCGTTCAGTGATCGAGA | 0.724
TCCCTGTGAGTTCGGGAGA | 0.369
TCCCTGTGAGTTGGTGAGA | 0.656
TCCCTTAAAGTGCTCGAGA | 0.747
TCCCTCTCAGTTATCGAGA | 0.603
TCCCTGTGAGTCGCGGAGA | 0.327
TCCCCACTAGTCCGTGAGA | 0.279
TCCCACTGAGTGCCTGAGA | 0.139
TCCCGATAAGTAGCGGAGA | 0.234
TCCCCGCAAGTTGATGAGA | 0.85
TCCCCAACAGTCTTGGAGA | 0.692
TCCCACGAAGTAATAGAGA | 0.379
TCCCTATAAGTTATAGAGA | 0.651
TCCCCGCGAGTTGTAGAGA | 0.0957
TCCCTATAAGTTGTGGAGA | 0.201
TCCCAGCGAGTAGACGAGA | 1.03

Sequence | TetR repression strength
TCCCGGGGAGTTCGGGAGA | 0.307
TCCCTAGTAGTTGCGGAGA | 0.322
TCCCGTAAAGTGTTAGAGA | 0.696
TCCCAGTTAGTAATTGAGA | 0.0467
TCCCCATCAGTAACGGAGA | 0.304
TCCCAATCAGTGTCAGAGA | 0.335
TCCCTATCAGTCATCGAGA | 0.747
TCCCTATCAGTTCCTGAGA | 0.76
TCCCCGTGAGTCAGAGAGA | 0.963
TCCCGGCGAGTAGAGGAGA | 0.248
TCCCGCTAAGTGCTAGAGA | 0.36
TCCCGTCTAGTTCTAGAGA | 0.36
TCCCGATGAGTGTGGGAGA | 0.221
TCCCACGGAGTCTGGGAGA | 0.0855
TCCCCAGGAGTGGCTGAGA | 0.0764
TCCCAAGCAGTGATAGAGA | 0.505
TCCCTTTGAGTGAATGAGA | 0.472
TCCCCTTGAGTGTTTGAGA | 0.302
TCCCTATCAGTGGCAGAGA | 0.771
TCCCTTGTAGTGAATGAGA | 0.277
TCCCCACGAGTGGATGAGA | 0.382
TCCCGTCAAGTGTCCGAGA | 0.279
TCCCAGTCAGTCTTTGAGA | 0.726
TCCCTGCTAGTAGGAGAGA | 0.415
TCCCGGATAGTCTTTGAGA | 0.125
TCCCGCCGAGTGGACGAGA | 0.514
